Assay [1] can be described thus: qHTS assay to identify aromatase inhibitors - cell viability counter screen (AID 743084).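 Further: cells stimulated with testosterone during compound exposure; nearly all actives have a fitted effect of over 55% in size.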 A general note: Quantitative high-throughput screening tests each substance at several concentrations.
The target in assay [2] is Aryl hydrocarbon receptor (Homo sapiens) (UniProt P35869). As to the kind of experiment: qHTS assay to identify small molecule that activate the aryl hydrocarbon receptor (AhR) signaling pathway (AID 743085).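 Further: HG2L7.5c1 human HepG2 liver cells with stably integrated DRE-driven firefly reporter; series mostly up to about 70 µM; nearly all actives have a fitted effect of over 15% in size.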 In short, it runs like this:
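Compounds were tested in HepG2 hepatocellular carcinoma cells harbouring a stably integrated luciferase gene under control of 20 DREs. Increased reporter signal after 24 h treatment at 37C was taken as AhR activation.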

Assay [3] deals with Peroxisome proliferator-activated receptor gamma (Homo sapiens) (UniProt P37231). As to the kind of experiment: qHTS assay to identify small molecule agonists of the peroxisome proliferator-activated receptor gamma (PPARg) signaling pathway (AID 743094; active means well fitted activation curve with a large enough effect in the signal ratio in the repeat runs, not every such curve was filed as active; the % refers to the signal ratio). An outline of the steps: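 HEK293H PPARg-bla cells, 5 h settle at 37C/5% CO2; compound (DMSO) 17 h, 37C; B/G FRET substrate 1 h RT; fluorescence intensity read-out. qHTS format.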
Chain of Peroxisome proliferator-activated receptor gamma (Homo sapiens) (P37231 whole entry, looked up): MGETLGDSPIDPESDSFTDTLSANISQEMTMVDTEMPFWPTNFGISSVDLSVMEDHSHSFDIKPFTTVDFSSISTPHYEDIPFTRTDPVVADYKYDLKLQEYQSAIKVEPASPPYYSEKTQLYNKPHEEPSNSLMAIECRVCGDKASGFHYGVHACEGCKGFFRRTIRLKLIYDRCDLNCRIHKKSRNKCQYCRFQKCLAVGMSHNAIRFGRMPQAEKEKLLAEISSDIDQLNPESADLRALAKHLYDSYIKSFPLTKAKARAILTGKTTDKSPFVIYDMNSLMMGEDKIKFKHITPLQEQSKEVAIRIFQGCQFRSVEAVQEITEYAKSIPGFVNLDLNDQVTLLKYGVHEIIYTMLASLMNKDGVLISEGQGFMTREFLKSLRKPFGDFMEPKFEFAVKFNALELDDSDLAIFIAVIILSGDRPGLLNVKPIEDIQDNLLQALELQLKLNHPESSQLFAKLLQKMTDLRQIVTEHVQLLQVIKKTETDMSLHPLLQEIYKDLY

Assay [4] in a line: qHTS assay to identify small molecule antagonists of the peroxisome proliferator-activated receptor gamma (PPARg) signaling pathway - cell viability counter screen (AID 743194). Further: nearly all actives have a fitted effect of over 55% in size. Further: potency means the concentration at half of the fitted maximal effect. In short, it runs like this:
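Cytotoxicity counter screen in PPARg-bla HEK293H cells, same wells as reporter assay. Compounds plus 50 nM rosiglitazone (final) for 17 h at 37 C, then viability read by CellTiter-Glo luminescence.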

Assay [5] is described as follows: qHTS assay for small molecule agonists of the antioxidant response element (ARE) signaling pathway - cell viability counter screen (AID 743203; calls by dose curve; further: nearly all actives have a fitted effect of over 55% in size; further: potency means the concentration at half of the fitted maximal effect). In short, it runs like this: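 Luminescence read-out (CellTiter-Glo, 30 min at room temperature) measured cell viability in the same wells as the ARE beta-lactamase reporter. HepG2 ARE-bla cells were treated with compounds for 16 hrs at 37C/5% CO2.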

Assay [6] can be described thus: qHTS assay for small molecule activators of the heat shock response signaling pathway - cell viability counter screen (AID 743209). Further: nearly all actives have a fitted effect of over 50% in size. In short, it runs like this:
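HSE-bla HeLa; 1500 cells/well; overnight 37 C, 5% CO2; compound 5 h 37 C; LiveBLAzer B/G substrate 2.5 h RT; CellTiter-Glo 30 min RT; luminescence.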

A short description of assay [7]: qHTS assay for small molecule activators of the heat shock response signaling pathway (AID 743210; active means well fitted activation curve with a large enough effect in the signal ratio in the repeat runs, with a control signal flat, not every such curve was filed as active; the % refers to the signal ratio;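 further: HeLa cells with beta-lactamase reporter driven by heat shock elements; series mostly up to about 63 µM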). In short, it runs like this:
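Beta-lactamase reporter read-out: FRET substrate fluorescence after 2.5 h at RT, following 5 h compound treatment at 37 C of HeLa cells carrying HSE-driven bla reporter; quantitative HTS format.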

Assay [8] can be described thus: qHTS assay to identify small molecule antagonists of the peroxisome proliferator-activated receptor delta (PPARd) signaling pathway - cell viability counter screen (AID 743213). Further: nearly all actives have a fitted effect of over 50% in size. An outline of the steps: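 Viability counter-screen, qHTS format: PPARd-bla HEK293H, L165041 300 nM final, 17 h compound exposure at 37 C, CellTiter-Glo luminescence after 30 min RT.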
Assay [9] addresses Peroxisome proliferator-activated receptor delta (Homo sapiens) (UniProt Q03181). As to the kind of experiment: qHTS assay to identify small molecule antagonists of the peroxisome proliferator-activated receptor delta (PPARd) signaling pathway (AID 743215; active means well fitted inhibition curve with a large enough effect in the signal ratio in the repeat runs, not every such curve was filed as active; the % refers to the signal ratio;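 further: cells stimulated with agonist L165041 at 300 nM final during compound exposure; series mostly up to about 62 µM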). An outline of the steps:
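HEK293H GeneBLAzer PPARd UAS-bla reporter cells; cpd + L165041 300 nM final, 17 h 37 C; LiveBLAzer B/G FRET substrate 2 h RT; fluorescence intensity read-out. Antagonist mode.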

For assay [10], the target named is Bile acid receptor (Homo sapiens) (UniProt Q96RI1). As to the kind of experiment: qHTS assay to identify small molecule antagonists of the farnesoid-X-receptor (FXR) signaling pathway (AID 743217; active means well fitted inhibition curve with a large enough effect in the signal ratio in the repeat runs, not every such curve was filed as active; the % refers to the signal ratio). In short, it runs like this:
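Read-out: beta-lactamase FRET fluorescence (LiveBLAzer B/G substrate, 2 h, room temperature) in GeneBLAzer FXR-UAS-bla HEK 293T cells. Compounds were co-dosed with 50 uM chenodeoxycholic acid (final) and incubated 16 h at 37 °C.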

For assay [11] the target is unchanged. Briefly: qHTS assay to identify small molecule agonists of the farnesoid-X-receptor (FXR) signaling pathway (AID 743220; active means well fitted activation curve with a large enough effect in the signal ratio in the repeat runs, not every such curve was filed as active; the % refers to the signal ratio). In short, it runs like this:
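FXR-UAS-bla HEK 293T cells carrying a UAS-driven beta-lactamase reporter were plated for 5 h at 37C/5% CO2, then exposed to DMSO-dissolved Tox21 10K compounds for 16 h at 37C. A LiveBLAzer B/G FRET substrate was loaded for 2 h at room temperature before fluorescence reading.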

A short description of assay [12]: qHTS assay to identify small molecule antagonists of the farnesoid-X-receptor (FXR) signaling pathway - cell viability counter screen (AID 743221; active means well fitted cell-killing curve with a large enough effect in the repeat runs, not every such curve was filed as active; further: nearly all actives have a fitted effect of over 50% in size; further: potency means the concentration at half of the fitted maximal effect). An outline of the steps:
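Multiplexed counter screen: viability of FXR-bla HEK 293T cells under agonist stimulation by chenodeoxycholic acid (50 uM, final) and test compound for 16 h at 37 C, measured by CellTiter-Glo luminescence in the reporter wells.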

Assay [13] can be described thus: qHTS assay to identify small molecule that activate the aryl hydrocarbon receptor (AhR) signaling pathway - cell viability counter screen (AID 743086).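 Further: HepG2 liver cells carrying the AhR DRE luciferase reporter; series mostly up to about 70 µM; nearly all actives have a fitted effect of over 45% in size.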 An outline of the steps:
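HepG2-AhR-luc (HG2L7.5c1) cells, 4000/well, treated 24 h at 37 C with compound; viability measured as CellTiter-Fluor fluorescence after 30 min in the same wells as the luciferase read.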

The nature of assay [14]: qHTS assay for small molecule agonists of the antioxidant response element (ARE) signaling pathway (AID 743202; active means well fitted activation curve with a large enough effect in the signal ratio in the repeat runs, not every such curve was filed as active; the % refers to the signal ratio; further: potency means the concentration at half of the fitted maximal effect). An outline of the steps: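 HepG2 ARE-bla reporter line, 2,000 cells/well; 5 h preincubation 37 C/5% CO2; compound (DMSO) 16 h 37 C; B/G FRET substrate 2 h RT; fluorescence intensity.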
A short description of assay [15]: qHTS assay to identify small molecule agonists of the peroxisome proliferator-activated receptor delta (PPARd) signaling pathway - cell viability counter screen (AID 743211). Further: nearly all actives have a fitted effect of over 55% in size. Further: potency means the concentration at half of the fitted maximal effect. In short, it runs like this:
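Counter screen for cytotoxicity run in parallel with the PPARd reporter screen. Beta-lactamase reporter HEK293H cells exposed to compounds 17 h; ATP-based CellTiter-Glo luminescence quantified viability.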

In assay [16] the target is Peroxisome proliferator-activated receptor delta (Homo sapiens) (UniProt Q03181). Briefly: qHTS assay to identify small molecule agonists of the peroxisome proliferator-activated receptor delta (PPARd) signaling pathway (AID 743212; calls by dose curve). In short, it runs like this:
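Read-out: beta-lactamase FRET fluorescence after 2 h room-temperature incubation with LiveBLAzer B/G substrate. Cells were HEK293H carrying a UAS-bla reporter for PPARd, treated at 37 C with DMSO-dissolved compounds.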

Assay [17] can be described thus: qHTS assay to identify small molecule agonists of the farnesoid-X-receptor (FXR) signaling pathway - cell viability counter screen (AID 743218). Further: nearly all actives have a fitted effect of over 45% in size. Further: potency means the concentration at half of the fitted maximal effect. An outline of the steps:
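Luminescence from CellTiter-Glo, read after 30 min at RT, reports viability of GeneBLAzer FXR-UAS-bla HEK 293T cells treated 16 h with compounds in the wells used for the beta-lactamase reporter.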

The target in assay [18] is Vitamin D3 receptor (Homo sapiens) (UniProt P11473). Briefly: qHTS assay to identify small molecule agonists of the vitamin D receptor (VDR) signaling pathway (AID 743222; calls by dose curve). In short, it runs like this:
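Beta-lactamase reporter readout (LiveBLAzer B/G FRET, 2 h RT) in VDR-bla cells after 16 h compound treatment at 37C, 5% CO2; cells pre-incubated 4 h before pin transfer of DMSO solutions.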

Assay [19] has as its target Peroxisome proliferator-activated receptor gamma (Homo sapiens) (UniProt P37231). Briefly: qHTS assay to identify small molecule antagonists of the peroxisome proliferator-activated receptor gamma (PPARg) signaling pathway (AID 743191; calls by dose curve; further: series mostly up to about 63 µM; nearly all actives have a fitted effect of over 30% in size). An outline of the steps: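 GeneBLAzer PPARg UAS-bla HEK293H cells, 5 h post-plating, exposed to compounds 17 h at 37C. LiveBLAzer B/G FRET substrate added for 1 h at room temperature; beta-lactamase reporter read by fluorescence intensity.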

The target of assay [20] is Vitamin D3 receptor (Homo sapiens) (UniProt P11473). As to the kind of experiment: qHTS assay to identify small molecule antagonists of the vitamin D receptor (VDR) signaling pathway (AID 743223; active means well fitted inhibition curve with a large enough effect in the signal ratio in the repeat runs, not every such curve was filed as active; the % refers to the signal ratio). In short, it runs like this:
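Cells carrying a VDR-driven beta-lactamase reporter (VDR-bla) were co-treated with compound and 3 nM final 1alpha,25-dihydroxyvitamin D3 for 16 h at 37C; reporter activity was measured as FRET substrate fluorescence after 2 h at room temperature.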

These results are taken from PubChem BioAssay (Tox21).

Results filed as inconclusive are left out. Active and inactive are the calls of the source. Unless noted, the call rests on the fitted dose curve; in most records, active means well fitted curve in the direction sought with a large enough effect in the repeat runs; inconclusive means weak or mixed curves; inactive means no such curve, though single readings can be large; an effect the other way counts as inactive or inconclusive.

Chain of Aryl hydrocarbon receptor (Homo sapiens) (P35869 whole entry, looked up): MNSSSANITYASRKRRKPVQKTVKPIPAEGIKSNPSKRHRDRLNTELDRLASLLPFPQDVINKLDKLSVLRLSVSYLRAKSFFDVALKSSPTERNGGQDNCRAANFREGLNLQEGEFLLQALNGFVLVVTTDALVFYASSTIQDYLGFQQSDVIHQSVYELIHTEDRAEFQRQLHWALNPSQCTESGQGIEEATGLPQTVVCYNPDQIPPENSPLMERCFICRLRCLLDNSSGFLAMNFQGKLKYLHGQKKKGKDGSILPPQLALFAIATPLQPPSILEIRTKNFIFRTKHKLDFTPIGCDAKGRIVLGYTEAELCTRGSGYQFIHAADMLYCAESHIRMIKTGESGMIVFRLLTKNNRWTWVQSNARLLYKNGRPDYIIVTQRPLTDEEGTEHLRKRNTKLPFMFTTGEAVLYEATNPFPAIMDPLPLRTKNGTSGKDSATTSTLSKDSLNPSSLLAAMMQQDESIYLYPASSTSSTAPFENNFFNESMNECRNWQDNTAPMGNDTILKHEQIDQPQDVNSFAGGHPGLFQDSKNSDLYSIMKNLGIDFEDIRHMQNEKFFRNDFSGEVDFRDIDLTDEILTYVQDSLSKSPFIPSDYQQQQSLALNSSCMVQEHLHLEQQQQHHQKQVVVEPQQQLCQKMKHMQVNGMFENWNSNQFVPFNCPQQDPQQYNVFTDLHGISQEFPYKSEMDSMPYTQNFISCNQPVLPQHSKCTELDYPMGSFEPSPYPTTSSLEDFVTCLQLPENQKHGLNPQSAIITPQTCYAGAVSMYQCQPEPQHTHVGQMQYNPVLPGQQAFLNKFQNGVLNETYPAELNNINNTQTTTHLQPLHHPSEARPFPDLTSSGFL
Chain of Vitamin D3 receptor (Homo sapiens) (P11473 whole entry, looked up): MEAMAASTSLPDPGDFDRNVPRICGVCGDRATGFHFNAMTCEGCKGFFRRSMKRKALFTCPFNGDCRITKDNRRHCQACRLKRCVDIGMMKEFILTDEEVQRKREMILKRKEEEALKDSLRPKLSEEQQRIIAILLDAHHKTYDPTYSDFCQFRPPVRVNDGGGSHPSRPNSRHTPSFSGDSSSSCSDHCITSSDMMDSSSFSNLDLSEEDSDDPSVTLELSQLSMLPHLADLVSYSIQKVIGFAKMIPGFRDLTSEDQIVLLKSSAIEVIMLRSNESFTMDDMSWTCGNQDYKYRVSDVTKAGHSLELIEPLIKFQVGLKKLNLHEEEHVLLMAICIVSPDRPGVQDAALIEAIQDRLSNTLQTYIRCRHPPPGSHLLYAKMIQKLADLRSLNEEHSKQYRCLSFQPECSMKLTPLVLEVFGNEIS
Chain of Peroxisome proliferator-activated receptor delta (Homo sapiens) (Q03181 whole entry, looked up): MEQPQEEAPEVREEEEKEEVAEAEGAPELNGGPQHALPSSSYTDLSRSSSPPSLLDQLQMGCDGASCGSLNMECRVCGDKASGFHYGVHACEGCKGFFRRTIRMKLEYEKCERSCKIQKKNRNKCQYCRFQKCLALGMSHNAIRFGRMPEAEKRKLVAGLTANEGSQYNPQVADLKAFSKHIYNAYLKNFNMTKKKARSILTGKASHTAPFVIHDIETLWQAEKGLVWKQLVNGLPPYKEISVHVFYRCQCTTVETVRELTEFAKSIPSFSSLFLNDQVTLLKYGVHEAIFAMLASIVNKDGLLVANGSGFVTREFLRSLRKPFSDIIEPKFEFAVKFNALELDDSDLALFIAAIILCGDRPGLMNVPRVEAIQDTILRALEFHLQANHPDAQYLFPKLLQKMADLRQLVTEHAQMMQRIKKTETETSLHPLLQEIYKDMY
Chain of Bile acid receptor (Homo sapiens) (Q96RI1 whole entry, looked up): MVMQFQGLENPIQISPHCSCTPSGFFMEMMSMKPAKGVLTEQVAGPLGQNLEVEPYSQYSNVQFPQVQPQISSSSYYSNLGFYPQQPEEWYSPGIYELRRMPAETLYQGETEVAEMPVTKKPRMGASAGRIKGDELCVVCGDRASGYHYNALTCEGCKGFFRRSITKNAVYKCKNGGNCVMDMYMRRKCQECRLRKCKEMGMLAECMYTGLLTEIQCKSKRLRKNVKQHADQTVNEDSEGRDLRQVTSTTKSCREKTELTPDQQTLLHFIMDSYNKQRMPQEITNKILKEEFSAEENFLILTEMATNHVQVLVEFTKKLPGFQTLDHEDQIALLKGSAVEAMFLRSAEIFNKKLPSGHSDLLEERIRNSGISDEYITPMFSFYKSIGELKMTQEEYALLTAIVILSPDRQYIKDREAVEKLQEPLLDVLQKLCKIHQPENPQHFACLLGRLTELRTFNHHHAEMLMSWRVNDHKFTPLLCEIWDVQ

On to `O=C1Cc2ccccc2N1c1c(Cl)cccc1Cl`, for which the Potency entry in assay [1], in assay [2], in assay [3], in [4], in assay [5] and in assay [6] was “inactive” in each case. Besides, the Potency entry in assay [7], in assay [8], in assay [9], in assay [10], in [11] and in assay [12] was “inactive” throughout.

Turning to `CC(=O)[C@H]1[C@H](C#N)C[C@H]2[C@@H]3CC=C4C[C@@H](O)CC[C@]4(C)[C@H]3CC[C@@]21C`, the Potency result in assay [1], in [2], in [13], in assay [4], in [5] and in assay [6] was “inactive” in each case. Besides, the Potency entry in assay [7], in [15], in assay [16], in assay [9], in assay [10] and in assay [17] was “inactive” each time. In addition, the Potency result in assay [12] was “inactive”. In assay [14], the Potency is 33.1 µM (active).

Consider `CCOc1ccccc1O[C@H](c1ccccc1)[C@H]1CNCCO1`, for which the Potency result in assay [1], in assay [2], in assay [3], in [4], in assay [5] and in [7] was “inactive” each time. For the same molecule, the Potency entry in assay [15], in [16], in assay [9] and in assay [11] was “inactive” each time.

Regarding `O=C(O)CCCCCCCCCCCBr`, the Potency entry in [1], in assay [2], in assay [13], in assay [4], in assay [5] and in assay [6] was “inactive” in each case. Also, the Potency entry in assay [7], in assay [15], in assay [16], in assay [8], in assay [9] and in assay [17] was “inactive” each time. Also, the Potency result in assay [12] is “inactive”.

`C=C1c2cccc(O)c2C(O)=C2C(=O)[C@]3(O)C(O)=C(C(N)=O)C(=O)[C@@H](N(C)C)[C@@H]3[C@@H](O)[C@H]12`: the Potency result in assay [1], in assay [2], in assay [13], in assay [4], in assay [14] and in assay [5] was “inactive” in each case. The Potency entry in assay [6], in assay [7], in assay [15], in [16], in assay [8] and in [10] was “inactive” each time. The Potency entry in assay [11] is “inactive”.

`COc1ncnc(NS(=O)(=O)c2ccc(N)cc2)c1OC`: the Potency result in assay [1], in assay [2], in assay [13], in assay [4], in [5] and in assay [7] was “inactive” throughout. The Potency entry in assay [15], in assay [16], in assay [8], in assay [9], in [17] and in assay [12] was “inactive” each time.

Consider `CCOC(=O)c1ccc(C#Cc2ccc3c(c2)C(C)(C)CCS3)nc1`, for which the Potency entry in [1], in assay [2], in assay [13], in [4], in assay [5] and in assay [6] was “inactive” each time. For the same molecule, the Potency result in [8], in [17] and in [12] was “inactive” in each case. For the same molecule, the Potency in assay [14] is 26.6 µM (active).

With `CCC1(CO)COCOC1`, the Potency entry in [1], in assay [2], in assay [13], in assay [4], in assay [5] and in assay [15] was “inactive” in each case. Also, the Potency result in [16], in assay [12] and in assay [18] was “inactive” each time.

As to `CCC(C)COC(=O)CC(C)C` (stereo not drawn), the Potency result in assay [1], in assay [2], in assay [13], in assay [19], in assay [5] and in assay [6] was “inactive” throughout. Also, the Potency result in [7], in assay [8], in assay [9], in assay [18] and in [20] was “inactive” each time. The Potency in assay [17] was 24.5 µM (active).

On to `CC(C)COCC(CN(Cc1ccccc1)c1ccccc1)N1CCCC1` (stereo not drawn), for which the Potency entry in assay [1], in assay [2], in [13], in assay [19], in [9] and in assay [11] was “inactive” each time. The Potency in assay [4] is 26.6 µM (active); in assay [5] it was 26.6 µM (active); in [15], 21.1 µM (active); in assay [17], 33.5 µM (active).

Regarding `OC[C@H]1O[C@@H](n2cnc3c(=S)nc[nH]c32)[C@H](O)[C@@H]1O`, the Potency result in assay [1], in assay [2], in assay [13], in [6], in assay [7] and in [16] was “inactive” in each case. For the same molecule, the Potency entry in assay [11], in assay [18] and in assay [20] was “inactive” throughout. Moreover, the Potency is 3.76 µM (active) in [4], 3.35 µM (active) in assay [14], 2.66 µM (active) in [5] and 16.8 µM (active) in assay [12].
